Source: PubChem BioAssay (Tox21)
Records with an inconclusive call do not appear. Entries that show only a call come without a potency. Calls of active or inactive are those of the source. The call rests on the fitted dose curve; in most records, active means well fitted activation curve with a large enough effect in the repeat runs; inconclusive means weak or mixed curves; inactive means flat fitted curve, though single readings scatter.

Test: A CellTox Green Cytotoxicity Assay to monitor cytotoxicity in HEK293 cells - 24 hour (AID 1224875); further: nearly all actives have a fitted effect of over 45% in size
Conditions: CellTox Green fluorescence; series mostly up to 76.8 µM
Description: National Center for Advancing Translational Sciences [NCATS]
NIH Chemical Genomics Center [NCGC]
U.S. Environmental Protection Agency [EPA]
National Institutes of Environmental Health Sciences [NIEHS]
National Toxicology Program [NTP]
Cell-based models are critical for drug discovery. Determining the natural cytotoxic effects resulting from test compounds is an essential research activity. A CellTox Green Cytotoxicity Assay to monitor cytotoxicity in real time of continues cell culture during 40 hours of the compound treatment was used to screen Tox21 10K library compounds in Hek293 cells. CellTox Green Cytotoxicity Assay is a nonlytic, homogeneous, biofluorescent method to measure cytotoxicity in cell culture after experimental manipulation. The assay system uses a proprietary asymmetric cyanine dye that is excluded from viable cells but preferentially stains the dead cell's DNA. […] Viable cells produce no appreciable increases in fluorescence. Therefore, the fluorescence signal produced by the binding interaction with dead cell DNA is proportional to cytotoxicity.
The mixture of Hek293 cell suspension and reagents were dispensed at 600cells/6 ul/well in 1536-well tissue culture treated black solid bottom plates using a Multidrop dispenser. After the assay plates were incubated at a 37 C/5% CO2 incubator for 5 hours, 23 nL of compounds dissolved in DMSO, positive and negative controls was transferred to the assay plate by a pintool work station. The plates were incubated at 37 C for 40 hours. The fluorescence intensity were measured at 0h, 8h, 16h, 24h, 32h and 40h time points using ViewLux plate reader during compound treatment.
Potency means the concentration at half of the fitted maximal effect.

Row | SMILES | Potency | activity change
1 | OCC(c1ccc(Cl)cc1)c1ccc(Cl)cc1 | 24.5 µM (active) | –
2 | Cc1cc(C)c(C(=O)P(=O)(c2ccccc2)c2ccccc2)c(C)c1 | inactive | –
3 | CCN(CC)C(=O)Cl | inactive | –
4 | CNC(=O)Oc1cc(C)c(SC)c(C)c1 | 21.9 µM (active) | –
5 | ClC1=C(Cl)[C@]2(Cl)[C@@H]3[C@@H](Cl)[C@H]4O[C@H]4[C@@H]3C1(Cl)C2(Cl)Cl | 54.9 µM (active) | –
6 | CC1COC(Cn2cncn2)(c2ccc(Oc3ccc(Cl)cc3)cc2Cl)O1 (stereo not given) | inactive | –
7 | Cc1ccc2nc3sc(=O)sc3nc2c1 | – | -5.16% [at 15.8 µM, active compounds read high] (inactive)
8 | O=S(=O)(C(Cl)(Cl)Cl)C(Cl)(Cl)Cl | 21.9 µM (active) | –
9 | COc1ccc(C(c2ccc(OC)cc2)C(Cl)(Cl)Cl)cc1 | inactive | –
10 | Cc1ccc(N(SC(F)(Cl)Cl)S(=O)(=O)N(C)C)cc1 | 17.4 µM (active) | –
11 | O=C1C(I)=CC(=C(c2cc(I)c(O)c(I)c2)c2ccccc2C(=O)O)C=C1I | inactive | –
12 | O=[N+]([O-])c1c(Cl)c(Cl)cc(Cl)c1Cl | 49 µM (active) | –
13 | Clc1ccccc1-c1ccccc1Cl | 35.2 µM (active) | –
14 | COc1cc(OC)c(OC)cc1C=O | inactive | –
15 | CN1CSC(=S)N(C)C1 | inactive | –
16 | Nc1ccc([N+](=O)[O-])cc1 | 49 µM (active) | –
17 | N#Cc1cc([N+](=O)[O-])ccc1N | inactive | –
18 | Oc1c(I)cc(I)cc1I | inactive | –
19 | OC(Cc1ccccc1Cl)(Cn1[nH]cnc1=S)C1(Cl)CC1 (stereo not given) | inactive | –
20 | Cc1nnc2n1-c1sc(CCc3ccc(CC(C)C)cc3)cc1C(c1ccccc1Cl)=NC2C (stereo not given) | inactive | –
